Assay results: the supplement of paper PMC4206461

Tested on: Pseudomonas aeruginosa PA14 wild type
Test: respiration area under curve with compound as sole nitrogen source, 24 h (OmniLog AUC (arbitrary units)); higher = more respiration / better utilisation as nitrogen source, active = 2000 or more
Description: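 Biolog Phenotype MicroArray plates PM6-PM8: each di/tripeptide is the sole nitrogen source (IF-0 medium with succinate/ferric citrate and dye mix A). Tetrazolium reduction was read in the OmniLog every 15 min for 24 h at 37°C and summarised as area under the respiration curve (arbitrary units). The paper counts values below 2000 as no respiration and above 8000 as solid respiration. Replicate datasets are averaged.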

Compound | respiration area under curve
CC(C)C(NC(=O)C1CCCN1)C(=O)O (stereo not given) (plate: PM8) | 7080 (active)
CC(C)[C@H](NC(=O)[C@@H](N)Cc1c[nH]c2ccccc12)C(=O)O (plate: PM8) | 3080 (active)
N[C@@H](CC(=O)O)C(=O)N[C@@H](CCC(=O)O)C(=O)O (plate: PM6) | 291 (inactive)
CSCC[C@H](N)C(=O)N[C@@H](CC(=O)O)C(=O)O (plate: PM7) | 4700 (active)
CC[C@H](C)[C@H](N)C(=O)N[C@@H](CC(C)C)C(=O)O (plate: PM8) | 6290 (active)
N[C@@H](CO)C(=O)N[C@@H](Cc1ccccc1)C(=O)O (plate: PM7) | 7090 (active)
C[C@@H](O)[C@H](N)C(=O)N[C@@H](Cc1ccccc1)C(=O)O (plate: PM8) | 8640 (active)
CC(C)C[C@H](N)C(=O)N[C@@H](CC(N)=O)C(=O)O (plate: PM8) | 12400 (active)
NCC(=O)N[C@@H](CC(N)=O)C(=O)O (plate: PM8) | 14700 (active)
O=C(O)[C@H](Cc1ccc(O)cc1)NC(=O)[C@@H]1CCCN1 (plate: PM7) | 12200 (active)
NC(N)=NCCC[C@H](N)C(=O)N[C@@H](CO)C(=O)O (plate: PM6) | 9350 (active)
CC(C)C[C@H](NC(=O)[C@@H](N)CC(=O)O)C(=O)O (plate: PM6) | 2690 (active)
CC[C@H](C)[C@H](N)C(=O)N[C@H](C(=O)O)C(C)C (plate: PM6) | 6570 (active)
CC[C@H](C)[C@H](N)C(=O)N[C@@H](Cc1ccccc1)C(=O)O (plate: PM6) | 2830 (active)
CSCC[C@H](N)C(=O)N[C@@H](Cc1ccccc1)C(=O)O (plate: PM7) | 1400 (inactive)
CC(C)[C@H](N)C(=O)N[C@@H](CCC(N)=O)C(=O)O (plate: PM8) | 9290 (active)
C[C@@H](N)C(=O)NCC(=O)NCC(=O)O (plate: PM8) | 211 (inactive)
CC(C)C(N)C(=O)NC(CO)C(=O)O (stereo not given) (plate: PM8) | 9530 (active)
CC(C)[C@H](N)C(=O)N[C@@H](CC(N)=O)C(=O)O (plate: PM7) | 12300 (active)
CC(C)C[C@H](NC(=O)[C@@H](N)CO)C(=O)O (plate: PM7) | 7960 (active)
CC[C@H](C)[C@H](N)C(=O)N[C@H](C(=O)O)[C@@H](C)CC (plate: PM6) | 2030 (active)
NCC(=O)NCC(=O)NCC(=O)O (plate: PM8) | 7740 (active)
O=C(O)[C@H](Cc1ccccc1)NC(=O)[C@@H]1CCCN1 (plate: PM7) | 7250 (active)
N[C@@H](Cc1ccccc1)C(=O)N[C@@H](CC(=O)O)C(=O)O (plate: PM8) | 2860 (active)
CC(C)C[C@@H](N)C(=O)N[C@H](CC(C)C)C(=O)O (plate: PM8) | 0 (inactive)
